From PubChem
JMJD2E inh: qHTS Assay for Inhibitors of Human Jumonji Domain Containing 2E (JMJD2E); Lysine-specific demethylase 4E (Homo sapiens), B2RXH2; AID 2147, 2009; Potency, µM (top dose mostly 57.1 µM), inactives show top-dose activity change, negative = inhibition, actives largely listed as inhibitors; JMJD2E catalytic domain, FDH-coupled NADH fluorescence (FDH is formaldehyde dehydrogenase); hit rate 1.6% among 230,000;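 note: 0% = wells with enzyme and -100% = buffer wells without enzyme; nearly all actives have a fitted effect of over 50% in size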
ALDH1A1 inh: qHTS Assay for Inhibitors of Aldehyde Dehydrogenase 1 (ALDH1A1); AID 1030, 2008; Potency, µM (titrated, usually from 75.3 µM), inactives show at the highest dose activity, negative = inhibition, most hits filed as inhibitors; Aldehyde dehydrogenase 1A1 (Homo sapiens), P00352; hit rate 7.3% among 220,000; Purified ALDH1A1, NADH fluorescence, propionaldehyde substrate;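 note: plate controls were no enzyme wells and a reference inhibitor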
Target sequence (P00352 whole entry, looked up): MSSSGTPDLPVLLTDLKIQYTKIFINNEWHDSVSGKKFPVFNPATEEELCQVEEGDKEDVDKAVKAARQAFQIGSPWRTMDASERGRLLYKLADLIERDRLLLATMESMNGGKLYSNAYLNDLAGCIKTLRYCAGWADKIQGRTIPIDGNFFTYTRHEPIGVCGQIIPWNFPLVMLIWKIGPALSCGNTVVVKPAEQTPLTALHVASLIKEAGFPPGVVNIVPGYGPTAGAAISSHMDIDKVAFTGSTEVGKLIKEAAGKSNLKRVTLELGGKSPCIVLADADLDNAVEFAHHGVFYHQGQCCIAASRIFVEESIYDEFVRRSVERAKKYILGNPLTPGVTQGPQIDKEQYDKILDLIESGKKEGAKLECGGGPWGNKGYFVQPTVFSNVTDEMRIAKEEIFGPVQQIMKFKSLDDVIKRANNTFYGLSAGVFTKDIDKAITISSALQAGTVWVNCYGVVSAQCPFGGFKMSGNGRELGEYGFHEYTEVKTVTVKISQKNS
Tau fluor counter: Counterscreen qHTS for Inhibitors of Tau Fibril Formation, Fluorescence Polarization | tau K18 P301L Alexa594 fluorescence, heparin fibrillization | Potency, µM (doses to about 57.7 µM), without a hit: top-dose activity change, negative = decrease | hit rate 0.93% among 280,000 | AID 1463, 2008; active = well fitted curve in the direction sought with a large enough effect; inconclusive = small, poorly fitted or top-dose-only effect, or another doubt; inactive = no such curve, though single readings can be large; an effect the other way counts as inactive or inconclusive; note: nearly all actives have a fitted effect of over 55% in size
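Human K18 P301L tau (15 uM unlabeled plus 0.24 uM Alexa 594-labeled, final) in 100 mM sodium acetate pH 7 was mixed with compound and 20 uM heparin and incubated 6 hr at 37 C.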
Tau FP inhib: qHTS for Inhibitors of Tau Fibril Formation, Fluorescence Polarization; hit rate 0.39% among 280,000; K18 P301L tau heparin fibrillization, Alexa594 FP, 6 h; AID 1468, 2008; Potency, µM (top dose mostly 57.7 µM), inactives show at the highest dose activity, negative = inhibition, usual class: inhibitors; Microtubule-associated protein tau (Homo sapiens), P10636; active = well fitted curve in the direction sought with a large enough effect; inconclusive = small, poorly fitted or top-dose-only effect, or another doubt; inactive = no such curve, though single readings can be large; an effect the other way counts as inactive or inconclusive; note: nearly all actives have a fitted effect of over 55% in size
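Human K18 P301L fragment (15 uM unlabeled plus 0.24 uM Alexa 594-labeled) in 100 mM sodium acetate pH 7 with compound, aggregation induced by 20 uM heparin for 6 hr at 37 C. ThT (30 uM) added for 1 hr, then Alexa 594 FP read.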
HPGD inh: qHTS Assay for Inhibitors of HPGD (15-Hydroxyprostaglandin Dehydrogenase); purified HPGD, NADH fluorescence kinetic, PGE2 substrate; Potency, µM, for the others: at the top dose activity change, negative = inhibition, hits mostly inhibitors; hit rate 4.3% among 150,000; AID 894, 2007; 15-hydroxyprostaglandin dehydrogenase [NAD(+)] (Homo sapiens), P15428
Target sequence (P15428 whole entry, looked up): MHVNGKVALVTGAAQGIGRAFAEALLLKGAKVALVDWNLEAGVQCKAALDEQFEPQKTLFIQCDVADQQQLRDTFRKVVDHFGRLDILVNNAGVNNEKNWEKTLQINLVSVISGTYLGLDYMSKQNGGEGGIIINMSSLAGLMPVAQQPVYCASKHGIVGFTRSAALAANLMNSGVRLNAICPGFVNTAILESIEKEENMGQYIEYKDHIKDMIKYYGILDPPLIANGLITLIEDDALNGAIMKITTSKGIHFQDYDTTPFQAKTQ
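20 nM HPGD preincubated 15 min at room temperature with compound in 50 mM Tris-HCl pH 8, 0.01% Tween 20. Started with 1 mM NAD+ and 30 uM prostaglandin E2; NADH fluorescence (360/450 nm) read 5 times over 30-s intervals, last minus first.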
Tau fibril ThT: qHTS for Inhibitors of Tau Fibril Formation, Thioflavin T Binding; Microtubule-associated protein tau (Homo sapiens), P10636; recombinant tau K18 P301L, heparin-induced fibrillization, ThT fluorescence; Potency, µM (series often up to 57.4 µM), for the others: at the highest dose activity, negative = inhibition, most hits filed as inhibitors; hit rate 2.1% among 270,000; AID 1460, 2008; active = well fitted curve in the direction sought with a large enough effect; inconclusive = small, poorly fitted or top-dose-only effect, or another doubt; inactive = no such curve, though single readings can be large; an effect the other way counts as inactive or inconclusive; note: nearly all actives have a fitted effect of over 55% in size
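Fibril formation assay: tau K18 P301L at 15 uM with trace Alexa 594 label, heparin inducer 20 uM, pH 7 sodium acetate buffer, 37 C for 6 hr; endpoint ThT signal.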
* marks the source's active call; other numbers are inactive results; u = inconclusive; x = no result shown; [ ] = another dose, or the depositor's remark. Hits are enriched below; roughly 9.9% of the tested compounds scored in any of these assays. Unless noted, calls come from the whole dose curve; as a rule, active = well fitted inhibition curve with a large enough effect (not every such curve was filed as active); inconclusive = small, poorly fitted or top-dose-only effect, or another doubt; inactive = no such curve, though single readings can be large or run the other way. Unless noted, % is set by controls: 0 for no effect and ±100 for the full control effect; potency is the fitted concentration of half-maximal effect.

SMILES	JMJD2E inh	ALDH1A1 inh	Tau fluor counter	Tau FP inhib	HPGD inh	Tau fibril ThT
O=c1oc2ccccc2c(NCc2cccc(F)c2)c1[N+](=O)[O-]	-2%	25µM*	2%	7%	20µM*	4%
CCOC(=O)c1cnc2ccc(C(=O)OC)cc2c1Nc1ccccc1CC	x	x	-20%	-15%	x	u
Cc1ccc(-c2nnc(N)s2)cc1	3%	u	-15%	-8%	-30%	-14%
COc1ccc(COc2ccccc2C(=O)Nc2ccccn2)cc1[N+](=O)[O-]	-2%	u	4%	5%	-19%	1%
Cn1c(-c2ccc3c(c2)OCO3)cnc1NCc1ccccc1	u	u	-7%	-6%	16µM*	-10%
Cc1ccc(N=C2NC(=O)C(CC(=O)NCc3ccccc3)S2)cc1C (stereo not given)	-5%	25µM*	-10%	2%	-15%	-12%
COc1ccc(Cl)cc1-c1n[nH]c(=S)n1C1CCCCC1	-7%	5%	-12%	u	10µM*	u
CCC(=O)Nc1ccccc1-c1nc2ccccc2n(CC(=O)c2ccc(Br)cc2)c1=O	x	x	-5%	-2%	x	-7%
COc1ccc2c(c1)-c1nc(NC(=O)c3ccc(OC)c(Br)c3)sc1CC2	x	x	u	-13%	x	u
Cc1nn(-c2ccccc2)c(N)c1Sc1ccccc1[N+](=O)[O-]	-1%	u	-22%	-5%	-11%	-15%
O=C(C1CCCN(S(=O)(=O)c2cccc3nonc23)C1)N1CCN(c2ccccc2Cl)CC1 (stereo not given)	u	u	u	u	14µM*	-5%
Cc1cc(C)n2nc(SCc3nc4ccccc4[nH]3)nc2n1	-2%	0%	8%	-2%	-15%	3%
COc1ccc(C2CC(=O)N(C)c3ccccc3S2)cc1OC (stereo not given)	-5%	10%	1%	-1%	x	-4%
O=C1N/C(=C/c2ccc(N3CCOCC3)o2)C(=O)N1c1ccccc1	5%	7.1µM*	3%	-16%	u	u
COc1ccc(NC(=O)c2sccc2SCc2cccc(C(F)(F)F)c2)cc1	-17%	-6%	u	u	u	-14%
Cc1ccc(NC(=O)c2sc(N)nc2-c2ccc([N+](=O)[O-])cc2)c(C)c1	-8%	10%	-11%	2%	x	-1%
C/C(=N\Nc1cccc2cccnc12)c1ccc[nH]1	-8%	u	u	14%	x	4.5µM*
Cc1ccc(NC(=O)C(C)N2CCCC2)cc1Cl (stereo not given)	14%	5%	-1%	-3%	x	0%
O=C(CCc1nc2ccccc2[nH]c1=O)N/N=C/c1ccccc1	4%	u	-2%	10%	x	-9%
O=C(O)CNC(=O)/C=C/c1c(Cl)cccc1Cl	12%	11%	4%	-2%	x	4%
CCC(C)c1ccc(O)c(NC(=S)NC(=O)c2cccnc2)c1 (stereo not given)	-4%	32µM*	u	8%	x	-9%
O=C(NCc1ccco1)C(=O)NCC1OCCCN1S(=O)(=O)c1ccccc1 (stereo not given)	-4%	14µM*	-6%	-6%	-16%	-15%
Cc1ccc(N2C(=O)C3CC(c4ccccc4)=C4C5C=CC(C6C(=O)N(c7ccc(C)cc7)C(=O)C56)C4C3C2=O)cc1 (stereo not given)	2%	1.1µM*	-12%	-4%	-7%	-4%
Cc1ccccc1-n1nnnc1SCc1cc(=O)n2ccsc2n1	-16%	0.63µM*	-7%	-11%	x	-2%
CNc1ccc(/C=C2\CSc3ccccc3C2=O)cc1[N+](=O)[O-]	5%	u	14%	-1%	x	2.5µM*
SMILES	JMJD2E inh	ALDH1A1 inh	Tau fluor counter	Tau FP inhib	HPGD inh	Tau fibril ThT
CC1=CN2C(=N)/C(=C/c3ccc(Sc4ccc(C)cc4)o3)C(=O)N=C2S1	9%	u	u	-5%	u	7.9µM*
CCCCOCCCNC(=O)c1ccc2c(c1)OCO2	4%	-1%	-9%	0%	25µM*	-6%
CC(CC(=O)O)(CC(=O)O)c1ccccc1	x	0%[13.5 µM]	x	x	-7%	x
CSCCC(=O)Nc1nc(-c2ccccn2)cs1	u	28µM*	-17%	u	x	u
CCN(Cc1ccccc1)C(=O)c1cc2ccc3cccnc3c2[nH]1	x	x	-20%	-1%	x	u
O=C(/C=C/c1ccco1)Nc1nc(-c2ccccc2)cs1	31%	-9%	-24%	1%	x	-15%
COc1ccc(NC(=O)CSc2ncccc2C(=O)O)cc1OC	x	x	-3%	4%	x	-6%
COC(=O)CCCC1=CC2=C(c3ccccc3)C(=O)C(C)(OC(=O)C3CCCC3)C(=O)C2=CN1CCc1c[nH]c2ccccc12 (stereo not given)	u	3.2µM*	-8%[11.6 µM]	1%[11.6 µM]	-9%	u
Cc1ccc(-n2nc(-c3ccccc3)cc2Nc2ccccc2N)cc1	0%	3%	u	13%	-18%	u
O=C1Nc2ccc(F)cc2C12Nc1ccccc1-c1nnc(SCc3ccccc3F)nc1O2 (stereo not given)	1%	u	u	u	-17%	25µM*
CN(Cc1nccn1C)C(=O)CCc1nnc(CCC2CCCCC2)o1	-1%	-1%	1%	-4%	x	-4%
COc1ccc(NC(=O)N2CC[C@@]3(CCCN(C(=O)c4cccn4C)C3)C2)cc1	x	u	x	x	-10%	x
Cc1nc2ncnn2c(C)c1CCC(=O)N1CCN(c2ccccn2)CC1	u	-5%	0%	4%	-30%	4%
O=C(NCc1n[nH]c(=S)n1-c1ccc(F)cc1)c1ccc(S(=O)(=O)N2CCOCC2)cc1	-4%	u	-13%	u	x	-9%
Cc1nc(C)c(C(=O)Nc2ccc(Oc3ccccc3)cc2)o1	-2%	32µM*	x	x	-18%	x
COCCN1C(=O)C(O)=C(C(=O)c2cccs2)C1c1ccccc1 (stereo not given)	-2%	2%	5%	6%	-5%	3%
